Data published in article PMC13494018.
A number with no mark means an inactive call. How the calls were made is not given here.

Target: CD276, Q5ZPR3
Sequence (Q5ZPR3 whole entry): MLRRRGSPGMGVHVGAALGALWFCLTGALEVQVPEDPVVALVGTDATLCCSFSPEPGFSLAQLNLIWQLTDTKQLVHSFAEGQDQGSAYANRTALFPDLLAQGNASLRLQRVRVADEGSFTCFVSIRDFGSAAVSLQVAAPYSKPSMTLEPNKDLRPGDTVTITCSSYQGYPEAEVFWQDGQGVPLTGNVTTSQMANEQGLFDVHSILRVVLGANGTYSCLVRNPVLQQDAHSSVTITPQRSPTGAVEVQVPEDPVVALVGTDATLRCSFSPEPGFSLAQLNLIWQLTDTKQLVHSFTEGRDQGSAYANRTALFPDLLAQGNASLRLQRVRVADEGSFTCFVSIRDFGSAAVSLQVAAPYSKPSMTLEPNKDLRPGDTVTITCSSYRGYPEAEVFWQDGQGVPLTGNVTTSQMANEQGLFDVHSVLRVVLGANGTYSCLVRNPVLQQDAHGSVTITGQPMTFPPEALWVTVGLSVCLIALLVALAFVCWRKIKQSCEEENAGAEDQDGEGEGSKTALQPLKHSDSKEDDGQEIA

Binder	binding in a display sort
design_613_5efed0bc-64ba-423b-b3f9-a246574e49bb_896_dldesign_0_cycle1_af2pred (protein) AQAEAARQAAVDALAKSGEAAVKAMKEDPERASKRASGAIANLRLLGDEETAEKVAKKLLEEAKKLGEEAYEIAKKEVEKAKENVEA	not found
design_613_5efed0bc-64ba-423b-b3f9-a246574e49bb_898_dldesign_0_cycle1_af2pred (protein) GEEEERLRREGERIVEEARRLAEEAVAAIKAAAPDVAKATAILIDYLKRIDELVKRAAPYPEAAAEVAELGNRASAQGIRYIMAAA	not found
design_613_5efed0bc-64ba-423b-b3f9-a246574e49bb_992_dldesign_0_cycle1_af2pred (protein) GERVEELRALVEEAARVSPELAALAQEALRLYLRGLALSANPATAARGEAAFAESERLAAEARARLAERLAAAAA	not found
design_613_5efed0bc-64ba-423b-b3f9-a246574e49bb_1032_dldesign_0_cycle1_af2pred (protein) AQAKADELEALGKEAEKKAKEAKNPEAAALYKGAAELMNAMAEAARQTPEFADQLYRMGKASYEALKTEAEKKEAAYKEKE	not found
design_613_5efed0bc-64ba-423b-b3f9-a246574e49bb_1180_dldesign_0_cycle1_af2pred (protein) AEAEEKKRRAEAHVQAAEVYITAARSAMEAGLTDAALAHAKRAIEHAQKAIELGEPRGKELLAEAEAVLKEVKA	not found
design_613_5efed0bc-64ba-423b-b3f9-a246574e49bb_1183_dldesign_0_cycle1_af2pred (protein) AEAQKLLEEARKLKEKAFALSPLQVGESLRYASELRKLAEKAAEADPSLAPEAKALAEETSAHVAAKARAGIAAQAA	not found
design_613_5efed0bc-64ba-423b-b3f9-a246574e49bb_1210_dldesign_0_cycle1_af2pred (protein) AEKIEKLTKALELLLEALKHKDDIELARELAKKAAELLKEAGAEEAAKYAEAAAKATDKEEMTELLNKAAGKAAKAIIDAQKAAA	not found
design_613_5efed0bc-64ba-423b-b3f9-a246574e49bb_1212_dldesign_0_cycle1_af2pred (protein) SPVEVALAAAKATVKSAEKANVESAEKLAEVAKDLAEYAAKLGGEEAKKEAEKIKKEAEEAVKKQKERAAAA	not found
design_613_5efed0bc-64ba-423b-b3f9-a246574e49bb_1256_dldesign_0_cycle1_af2pred (protein) DKAVTSAILRKSLAHARRQLAAATTAEEAEAVAQTAQVLADAAKAAGDAATAAEAAALAAEARAKAAALRAAEEAAA	not found
design_613_5efed0bc-64ba-423b-b3f9-a246574e49bb_1285_dldesign_0_cycle1_af2pred (protein) GLKEELLKEVRKVKKEAEKNAKDLEKLNEYLAKALDIAKKAQEAGDKETIAEATKVANLAAKLALEVAKA	not found
design_613_5efed0bc-64ba-423b-b3f9-a246574e49bb_1308_dldesign_0_cycle1_af2pred (protein) AAAEKAKEAAKKAEELAKYAEEHKEELTPEELRKIGYELVKQGNTLLQAGGAAQAAAQKAFGYAAEVAELIRE	not found
design_613_5efed0bc-64ba-423b-b3f9-a246574e49bb_1341_dldesign_0_cycle1_af2pred (protein) AVAAAGAKGLAAAAKSVAEATIRLAEQVAKEDPSKAEQAKAIAEQAKAAAAAAAKAAEAGDTAAAQAQFQKLVALYQQVLDLAK	not found
design_613_5efed0bc-64ba-423b-b3f9-a246574e49bb_1343_dldesign_0_cycle1_af2pred (protein) LAEAAERTARAIERNALEAIKTLSPEEAKRAAELAVTMLEGLAIAAPEAAPVARGLAERVRAAEREYTSKKLAE	not found
design_613_5efed0bc-64ba-423b-b3f9-a246574e49bb_1354_dldesign_0_cycle1_af2pred (protein) GEALKEALRQKALEAANKALALTSQLWTKDPARAQPAIALIIQGLETGDPKYFFEAAEKVAADPEAAGAAKAAGEYMEKANKL	not found
design_613_5efed0bc-64ba-423b-b3f9-a246574e49bb_1387_dldesign_0_cycle1_af2pred (protein) AAAAAQAGQLAVQAAQGMIKKAKEILKRMPEVDPEKALASAKGVTDVAQALADQAIASPATAAQGKALKAEAKAVLAEAEKAAA	not found
design_613_5efed0bc-64ba-423b-b3f9-a246574e49bb_1398_dldesign_0_cycle1_af2pred (protein) MEEVKEEMEKLLEKVKKAVAEDVGKGGEVLVEFVKKGAELAANSTPEAAAYARKKMKEAINIVLEATLAA	not found
design_613_5efed0bc-64ba-423b-b3f9-a246574e49bb_1441_dldesign_0_cycle1_af2pred (protein) SEAERLAEEARRVILSGTAEEGAAAAVAAARKALEAGNLEGANLVLYESALAFGEAQRRGTPEDRAILNRGLAEVSRITLELARAA	not found
design_613_5efed0bc-64ba-423b-b3f9-a246574e49bb_1611_dldesign_0_cycle1_af2pred (protein) DAAAKAKAKEAEAKGKELIAKAKAAAEAGDYDAANAYLQQAIKLGMEMASSGASQAEVDVGAKIVSAVVEAMEYMSAQRRARR	not found
design_613_5efed0bc-64ba-423b-b3f9-a246574e49bb_1690_dldesign_0_cycle1_af2pred (protein) AAALEVGRRTLAALERTAEAAIAAARATTPEEAAREMGRARAAAEQARLIGEGVPELAPRAEALAERVAAAAAALEAA	not found

Binder	binding in a display sort
design_613_5efed0bc-64ba-423b-b3f9-a246574e49bb_1763_dldesign_0_cycle1_af2pred (protein) LQELIENGETLEALGKSAAAAGFNATAKRLYQDAAEQYKKAAEKAKELGDEELAKEYEAKAKEAEAKAKEY	not found
design_613_5efed0bc-64ba-423b-b3f9-a246574e49bb_1796_dldesign_0_cycle1_af2pred (protein) SAANIAAAKAYANMAATLAKQAGNEEAAKKAKEAAKVAADKEKATKLLKEAEELLKKEPAEKAPYTNKALEFIKLAKEALSKL	not found
design_613_5efed0bc-64ba-423b-b3f9-a246574e49bb_1837_dldesign_0_cycle1_af2pred (protein) MTPREKAIAAINAATALAAAAVPAYADTFADLAGIVLTALEAGTGPTAVRVVGQAVVNVLRGAGATAAADAVAALYDEALEAAKAAA	not found
design_613_5efed0bc-64ba-423b-b3f9-a246574e49bb_2052_dldesign_0_cycle1_af2pred (protein) GGAAAIALAEAVARQAERQAEEAIAIAPERAPEIEELLERARELAKQAVALAKAGDLGAATEHVVKALELVGEIGRIAREAAAA	not found
design_613_5efed0bc-64ba-423b-b3f9-a246574e49bb_2054_dldesign_0_cycle1_af2pred (protein) FERAARAVEAVIELLRLLAEGNPATAAELRARAEELEAELAKARELAEKEGPEAGKARAEAIAAEGRRLLAEASRTAV	not found
design_613_5efed0bc-64ba-423b-b3f9-a246574e49bb_2086_dldesign_0_cycle1_af2pred (protein) AEDERRVASMRELAAQLVAIAEANAANPAALAIVRASALAAGRSFAAAASPEAAAEILAIAAATAARIAAIAAAAAAAA	not found
design_613_5efed0bc-64ba-423b-b3f9-a246574e49bb_2155_dldesign_0_cycle1_af2pred (protein) AAAQAAAVATAAGQALLKQGKKLFEEGKKSGDKKLLEEAAKNFELAATMYAQASAAAGGAADANKKEAEAKLEEAKAAI	not found
design_613_5efed0bc-64ba-423b-b3f9-a246574e49bb_2281_dldesign_0_cycle1_af2pred (protein) AAAELIAKAKEYQAKALEYVKLAKEAEAAAKAATPEEGAKLNAKADFFNAMALVYAQRAAALLAQVDPALAKAALEKVQKAIA	not found
design_613_5efed0bc-64ba-423b-b3f9-a246574e49bb_2419_dldesign_0_cycle1_af2pred (protein) ALGQQLVQQAKEKGKELLEIAKKGTAADAGEAAVELARFTSETARQLEQAGLPAAAQQVLAIGQKTLKEISAIGIAKITA	not found
design_614_ef6b398b-10cb-4a07-8087-96dafb4f9c83_4_dldesign_0_cycle1_af2pred (protein) AAGDEAANAAIALGQVLGPEVAEETTKAVEYMKSGSEKEKAKEYAEKAVELAEKVGPNSAASLKAILEKAEKLFS	not found
design_614_ef6b398b-10cb-4a07-8087-96dafb4f9c83_13_dldesign_0_cycle1_af2pred (protein) SEAEKQAIEIAIAAVLKAGELAGVPEEAKKVAEKIKKSNAGAALAIASAFLNRAAAAAEAAGDAATAAAIRALRTATTAKILALLRG	not found
design_614_ef6b398b-10cb-4a07-8087-96dafb4f9c83_88_dldesign_0_cycle1_af2pred (protein) GAALEEALRARAEAARRAMVAVSQAYQLDPALGNEYLARLSEAIAAAEKVLAEGKAKTPEAAAKAVKAAAEEIAALAEEIAAAVEALK	not found
design_614_ef6b398b-10cb-4a07-8087-96dafb4f9c83_149_dldesign_0_cycle1_af2pred (protein) MEEAEKYLKKAEEIVEKAKEEALKYAKEGDIGAAVETLAKALKEARKLYEKAGKAGDPEEAEKKAKEAEERINQAMAEAARTALEVAN	not found
design_614_ef6b398b-10cb-4a07-8087-96dafb4f9c83_520_dldesign_0_cycle1_af2pred (protein) AEGKALFEATKKEMEELREKGKAGTPELAKEQAAKILSLGLRTQGVLQTLGHTAEGDAALEYAKEVAEKAREWAKK	not found
design_614_ef6b398b-10cb-4a07-8087-96dafb4f9c83_591_dldesign_0_cycle1_af2pred (protein) MTPEEAARAALRSARAALESLKLAVEQGGTLEDVLALGAVAKQSAQAAVELGKQAPEIYEEVKKEAEKIKKEVEKAVAKAKA	not found
design_614_ef6b398b-10cb-4a07-8087-96dafb4f9c83_652_dldesign_0_cycle1_af2pred (protein) GAAEEAKKWAKKAEEALKAAQKAADAAGKTPTLQQYVDNAKRAAEKAKETSKDPSKVEQTKGWAKMAELWAQAAKQQAAAVAAA	not found
design_614_ef6b398b-10cb-4a07-8087-96dafb4f9c83_741_dldesign_0_cycle1_af2pred (protein) SELIERAKNLLEAAKVFLTAAQSALAAGQKATAATLAQQAIKYATEAAKLAKEAGDEKLAEEAKKVKEQAEKVLKQAQ	not found
design_614_ef6b398b-10cb-4a07-8087-96dafb4f9c83_786_dldesign_0_cycle1_af2pred (protein) STEQAAQIALNTAKANYKAAKAAAAAGDLAQAEANVKNLKLLTEAAKYYDPEAGKEVEKYYKEAKEAVEKAKAA	not found
design_614_ef6b398b-10cb-4a07-8087-96dafb4f9c83_806_dldesign_0_cycle1_af2pred (protein) AAAQLAAENIALAKAIFEEVRKEALKAIEALKKAKEAASDPELAAKYLEKAKEALKKAEELAAKGSEGIALLARNYVRSLLASTA	not found
